Data on 1 sequence can be found in paper PMC7862700, “An all-to-all approach to the identification of sequence-specific readers for epigenetic DNA modifications on cytosine”.

Holding throughout (assay): DAPPL (digital affinity profiling via proximity ligation, sequencing); 10 mM Tris-HCl pH 7.5, 50 mM NaCl, 1 mM DTT, 4% glycerol, room temperature, 30 min; GST-TFs on glutathione beads, 16-mer random dsDNA library, 0.1% formaldehyde crosslink after washing; high values mean tight binding
The target in experiment [1] is T1, FEV (Homo sapiens, UniProt Q99581 1-238).
T1 sequence: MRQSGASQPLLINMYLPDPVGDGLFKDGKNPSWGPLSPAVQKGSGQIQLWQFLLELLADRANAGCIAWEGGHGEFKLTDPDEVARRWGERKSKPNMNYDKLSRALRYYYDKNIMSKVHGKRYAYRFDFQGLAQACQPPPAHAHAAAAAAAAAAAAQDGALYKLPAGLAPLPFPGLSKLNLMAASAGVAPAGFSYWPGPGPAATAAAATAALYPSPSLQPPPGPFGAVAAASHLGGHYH
The following applies: protein: recombinant; tags: N-terminal GST; dsDNA, one strand shown. The procedure, abridged: (§1)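 Binding signal is defined as a hexamer's read frequency for one factor over its frequency for the tag-only sample. To obtain reads, GST-fused human transcription factors were expressed in yeast, captured on glutathione beads, barcoded with DNA and pooled with that sample. Pools met 200 nmole of a 16-mer random double-stranded DNA library in Tris/NaCl/DTT/glycerol buffer for 30 min at room temperature before washing, 0.1% formaldehyde crosslinking, proximity ligation (BsaI/T4 ligase, 1 h, 37 °C), PCR and Illumina NextSeq500 sequencing.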

The target in experiment [2] is ETV5 (Homo sapiens, UniProt P41161 1-510). The following applies: protein: recombinant; tags: N-terminal GST; dsDNA, one strand shown. The gist of the method: as §1
Experiment [3] has as its target HSF1 (Homo sapiens, UniProt Q00613 1-529). The following applies: protein: recombinant; tags: N-terminal GST; chain copies: 3; dsDNA, one strand shown. The procedure, abridged: as §1
Experiment [4] addresses T2, SPIC (Homo sapiens, UniProt Q8N5J4 1-248).
T2 sequence: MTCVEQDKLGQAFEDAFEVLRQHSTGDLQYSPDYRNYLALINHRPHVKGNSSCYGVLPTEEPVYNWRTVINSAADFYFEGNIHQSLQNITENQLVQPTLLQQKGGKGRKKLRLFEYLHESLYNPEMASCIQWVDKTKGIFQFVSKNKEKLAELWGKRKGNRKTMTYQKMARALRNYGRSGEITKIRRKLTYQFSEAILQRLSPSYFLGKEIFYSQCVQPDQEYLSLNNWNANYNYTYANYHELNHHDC
To be noted: protein: recombinant; tags: N-terminal GST; dsDNA, one strand shown. The procedure, abridged:
as §1

The target in experiment [5] is ELF4 (Homo sapiens, UniProt Q99607 1-663). To be noted: protein: recombinant; tags: N-terminal GST; dsDNA, one strand shown. The procedure, abridged: as §1
The target of experiment [6] is T3, ELK4 (Homo sapiens, UniProt P28324-2 1-405).
T3 sequence: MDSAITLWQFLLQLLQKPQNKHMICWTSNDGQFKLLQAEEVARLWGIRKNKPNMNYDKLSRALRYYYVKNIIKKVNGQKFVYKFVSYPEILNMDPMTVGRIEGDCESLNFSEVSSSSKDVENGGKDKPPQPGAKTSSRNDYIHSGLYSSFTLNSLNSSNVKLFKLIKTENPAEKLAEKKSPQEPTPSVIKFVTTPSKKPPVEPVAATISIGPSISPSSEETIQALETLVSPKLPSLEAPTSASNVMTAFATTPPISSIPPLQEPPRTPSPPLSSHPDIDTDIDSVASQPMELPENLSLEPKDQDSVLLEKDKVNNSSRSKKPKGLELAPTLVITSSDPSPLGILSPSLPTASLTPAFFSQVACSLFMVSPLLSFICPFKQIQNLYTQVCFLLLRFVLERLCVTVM
To be noted: protein: recombinant; tags: N-terminal GST; dsDNA, one strand shown. The procedure, abridged:
as §1

In experiment [7] the target is T4, ETV2 (Homo sapiens, UniProt O00321 1-342).
T4 sequence: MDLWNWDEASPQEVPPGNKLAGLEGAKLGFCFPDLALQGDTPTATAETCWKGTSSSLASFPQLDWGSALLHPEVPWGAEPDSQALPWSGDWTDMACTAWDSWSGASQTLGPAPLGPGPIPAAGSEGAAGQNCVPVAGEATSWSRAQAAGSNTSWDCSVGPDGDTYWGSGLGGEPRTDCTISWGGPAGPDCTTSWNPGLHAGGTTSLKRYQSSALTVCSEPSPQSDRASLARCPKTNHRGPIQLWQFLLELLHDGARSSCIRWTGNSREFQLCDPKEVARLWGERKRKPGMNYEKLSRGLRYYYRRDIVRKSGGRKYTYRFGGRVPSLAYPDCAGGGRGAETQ
The following applies: protein: recombinant; tags: N-terminal GST; dsDNA, one strand shown. The gist of the method:
as §1

Experiment [8] deals with T5, ELF3 (Homo sapiens, UniProt P78545 1-371).
T5 sequence: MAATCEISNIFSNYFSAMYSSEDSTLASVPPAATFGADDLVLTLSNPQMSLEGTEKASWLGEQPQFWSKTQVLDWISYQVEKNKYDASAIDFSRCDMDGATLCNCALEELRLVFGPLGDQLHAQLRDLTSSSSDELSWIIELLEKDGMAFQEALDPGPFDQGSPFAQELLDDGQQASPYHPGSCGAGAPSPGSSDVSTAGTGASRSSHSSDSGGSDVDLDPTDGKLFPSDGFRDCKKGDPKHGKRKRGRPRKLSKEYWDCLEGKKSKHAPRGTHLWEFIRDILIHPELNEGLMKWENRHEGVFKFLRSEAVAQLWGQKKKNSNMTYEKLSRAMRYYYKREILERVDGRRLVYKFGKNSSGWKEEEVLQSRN
The following applies: protein: recombinant; tags: N-terminal GST; dsDNA, one strand shown. The procedure, abridged:
as §1

The target in experiment [9] is CRX (Homo sapiens, UniProt O43186 1-299). To be noted: protein: recombinant; tags: N-terminal GST; dsDNA, one strand shown. The gist of the method: as §1
Experiment [10] concerns the target ETV1 (Homo sapiens, UniProt P50549 1-477). The following applies: protein: recombinant; tags: N-terminal GST; dsDNA, one strand shown. The procedure, abridged:
as §1

Experiment [11] concerns the target T6, ERF (Homo sapiens, UniProt P50548 1-548).
T6 sequence: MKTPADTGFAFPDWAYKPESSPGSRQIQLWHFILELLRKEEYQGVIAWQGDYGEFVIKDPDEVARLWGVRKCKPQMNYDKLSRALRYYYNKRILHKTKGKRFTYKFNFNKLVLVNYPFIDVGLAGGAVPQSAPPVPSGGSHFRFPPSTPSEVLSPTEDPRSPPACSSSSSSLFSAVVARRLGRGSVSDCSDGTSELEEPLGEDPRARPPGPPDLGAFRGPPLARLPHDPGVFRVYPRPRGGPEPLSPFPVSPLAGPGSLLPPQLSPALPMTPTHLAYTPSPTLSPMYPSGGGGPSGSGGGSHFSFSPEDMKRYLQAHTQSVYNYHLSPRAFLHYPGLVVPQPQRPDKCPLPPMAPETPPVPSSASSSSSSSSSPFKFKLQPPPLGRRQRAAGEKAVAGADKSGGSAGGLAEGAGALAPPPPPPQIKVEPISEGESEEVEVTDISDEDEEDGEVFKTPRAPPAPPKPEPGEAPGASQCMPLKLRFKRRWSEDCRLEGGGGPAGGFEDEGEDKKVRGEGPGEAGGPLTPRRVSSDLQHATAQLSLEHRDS
The following applies: protein: recombinant; tags: N-terminal GST; dsDNA, one strand shown. The gist of the method:
as §1

The target in experiment [12] is T7, ETV3L (Homo sapiens, UniProt Q6ZN32 1-361).
T7 sequence: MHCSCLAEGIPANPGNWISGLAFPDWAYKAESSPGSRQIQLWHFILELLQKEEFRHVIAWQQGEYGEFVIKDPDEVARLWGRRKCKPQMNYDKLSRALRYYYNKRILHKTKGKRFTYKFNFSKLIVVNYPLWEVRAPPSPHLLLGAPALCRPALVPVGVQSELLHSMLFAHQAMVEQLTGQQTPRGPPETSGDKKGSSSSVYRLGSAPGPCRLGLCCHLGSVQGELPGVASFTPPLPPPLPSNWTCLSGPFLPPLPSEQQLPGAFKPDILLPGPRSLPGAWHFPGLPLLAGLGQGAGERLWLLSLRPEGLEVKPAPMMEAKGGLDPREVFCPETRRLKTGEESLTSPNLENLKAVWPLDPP
The following applies: protein: recombinant; tags: N-terminal GST; dsDNA, one strand shown. The gist of the method:
as §1

Experiment [13] concerns the target T8, ETS2 (Homo sapiens, UniProt P15036 1-469).
T8 sequence: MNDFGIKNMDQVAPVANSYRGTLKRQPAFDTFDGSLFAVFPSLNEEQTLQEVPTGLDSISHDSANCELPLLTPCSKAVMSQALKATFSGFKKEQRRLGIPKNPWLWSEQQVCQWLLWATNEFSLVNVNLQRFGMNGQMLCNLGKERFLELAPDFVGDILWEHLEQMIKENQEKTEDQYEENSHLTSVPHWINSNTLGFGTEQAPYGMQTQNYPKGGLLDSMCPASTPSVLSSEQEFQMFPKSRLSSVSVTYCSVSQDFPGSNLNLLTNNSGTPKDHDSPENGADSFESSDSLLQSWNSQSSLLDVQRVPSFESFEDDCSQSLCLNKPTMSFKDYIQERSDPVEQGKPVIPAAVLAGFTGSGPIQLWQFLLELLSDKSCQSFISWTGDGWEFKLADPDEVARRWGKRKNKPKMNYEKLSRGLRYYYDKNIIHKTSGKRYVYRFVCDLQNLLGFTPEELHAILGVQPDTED
To be noted: protein: recombinant; tags: N-terminal GST; dsDNA, one strand shown. The procedure, abridged:
as §1

In experiment [14] the target is T9, SPDEF (Homo sapiens, UniProt O95238 1-335).
T9 sequence: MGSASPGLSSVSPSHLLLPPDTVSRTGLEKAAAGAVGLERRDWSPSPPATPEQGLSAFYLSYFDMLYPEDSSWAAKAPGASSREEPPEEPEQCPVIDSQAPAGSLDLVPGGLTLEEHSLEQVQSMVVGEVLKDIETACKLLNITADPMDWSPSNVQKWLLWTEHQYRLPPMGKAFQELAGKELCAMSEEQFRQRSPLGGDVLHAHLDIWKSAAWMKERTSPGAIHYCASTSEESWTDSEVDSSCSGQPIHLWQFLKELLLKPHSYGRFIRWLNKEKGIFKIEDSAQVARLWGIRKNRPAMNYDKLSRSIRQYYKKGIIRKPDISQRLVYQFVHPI
The following applies: protein: recombinant; tags: N-terminal GST; dsDNA, one strand shown. The gist of the method:
as §1

In experiment [15] the target is T10, ETV7 (Homo sapiens, UniProt Q9Y603 1-341).
T10 sequence: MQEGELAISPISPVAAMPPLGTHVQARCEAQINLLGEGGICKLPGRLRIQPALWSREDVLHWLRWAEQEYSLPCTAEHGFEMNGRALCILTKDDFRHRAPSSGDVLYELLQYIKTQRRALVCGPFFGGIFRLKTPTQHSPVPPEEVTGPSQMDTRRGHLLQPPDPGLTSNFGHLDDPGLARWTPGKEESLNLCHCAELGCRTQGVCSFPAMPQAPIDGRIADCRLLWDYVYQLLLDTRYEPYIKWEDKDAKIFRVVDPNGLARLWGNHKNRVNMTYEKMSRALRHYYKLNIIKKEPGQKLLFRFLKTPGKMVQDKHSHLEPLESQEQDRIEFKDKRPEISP
The following applies: protein: recombinant; tags: N-terminal GST; dsDNA, one strand shown. The gist of the method: as §1

Experiment [16] addresses T11, ELF5 (Homo sapiens, UniProt Q9UKW6-2 1-255).
T11 sequence: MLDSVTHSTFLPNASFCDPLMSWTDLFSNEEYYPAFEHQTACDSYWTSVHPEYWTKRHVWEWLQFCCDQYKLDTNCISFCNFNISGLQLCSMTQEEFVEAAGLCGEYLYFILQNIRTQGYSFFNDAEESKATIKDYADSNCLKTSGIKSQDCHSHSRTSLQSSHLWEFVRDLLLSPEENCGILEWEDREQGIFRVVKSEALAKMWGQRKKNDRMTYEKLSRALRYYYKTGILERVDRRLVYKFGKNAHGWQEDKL
To be noted: protein: recombinant; tags: N-terminal GST; dsDNA, one strand shown. The gist of the method: as §1

The target of experiment [17] is T12, ETV3 (Homo sapiens, UniProt P41162-2 1-143).
T12 sequence: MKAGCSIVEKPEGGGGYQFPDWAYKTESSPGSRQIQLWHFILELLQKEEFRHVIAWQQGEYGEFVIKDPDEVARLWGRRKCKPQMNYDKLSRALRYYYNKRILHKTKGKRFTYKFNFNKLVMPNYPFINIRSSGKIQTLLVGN
To be noted: protein: recombinant; tags: N-terminal GST; dsDNA, one strand shown. The procedure, abridged: as §1

Experiment [18] addresses ETV6 (Homo sapiens, UniProt P41212 1-452). The following applies: protein: recombinant; tags: N-terminal GST; dsDNA, one strand shown. The procedure, abridged: as §1

Sequence of ETV6 (P41212 whole entry): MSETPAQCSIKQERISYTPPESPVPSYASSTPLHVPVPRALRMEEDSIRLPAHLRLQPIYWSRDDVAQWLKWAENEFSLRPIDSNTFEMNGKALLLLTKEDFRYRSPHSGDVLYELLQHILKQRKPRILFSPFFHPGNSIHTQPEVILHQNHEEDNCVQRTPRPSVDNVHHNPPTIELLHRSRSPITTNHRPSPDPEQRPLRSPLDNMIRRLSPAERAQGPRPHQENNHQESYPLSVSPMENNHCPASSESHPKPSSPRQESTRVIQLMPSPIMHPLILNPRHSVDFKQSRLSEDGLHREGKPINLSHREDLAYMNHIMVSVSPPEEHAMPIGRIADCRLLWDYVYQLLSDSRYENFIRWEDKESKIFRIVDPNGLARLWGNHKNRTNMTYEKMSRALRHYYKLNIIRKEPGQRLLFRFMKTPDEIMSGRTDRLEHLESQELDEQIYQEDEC
Sequence of HSF1 (Q00613 whole entry): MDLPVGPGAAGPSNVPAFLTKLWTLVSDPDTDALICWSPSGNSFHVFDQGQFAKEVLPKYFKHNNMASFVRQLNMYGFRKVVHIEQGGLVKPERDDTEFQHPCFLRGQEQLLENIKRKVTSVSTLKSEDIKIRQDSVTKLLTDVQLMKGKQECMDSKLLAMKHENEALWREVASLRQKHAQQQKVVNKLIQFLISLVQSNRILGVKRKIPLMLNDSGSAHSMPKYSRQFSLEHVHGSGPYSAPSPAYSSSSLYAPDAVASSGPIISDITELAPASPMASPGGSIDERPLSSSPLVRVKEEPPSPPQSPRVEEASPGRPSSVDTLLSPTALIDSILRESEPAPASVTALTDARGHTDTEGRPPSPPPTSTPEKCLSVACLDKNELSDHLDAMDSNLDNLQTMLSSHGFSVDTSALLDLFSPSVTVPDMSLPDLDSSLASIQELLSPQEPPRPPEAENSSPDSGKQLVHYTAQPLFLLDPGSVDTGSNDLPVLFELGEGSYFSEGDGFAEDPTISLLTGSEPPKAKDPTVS
Sequence of ETV1 (P50549 whole entry): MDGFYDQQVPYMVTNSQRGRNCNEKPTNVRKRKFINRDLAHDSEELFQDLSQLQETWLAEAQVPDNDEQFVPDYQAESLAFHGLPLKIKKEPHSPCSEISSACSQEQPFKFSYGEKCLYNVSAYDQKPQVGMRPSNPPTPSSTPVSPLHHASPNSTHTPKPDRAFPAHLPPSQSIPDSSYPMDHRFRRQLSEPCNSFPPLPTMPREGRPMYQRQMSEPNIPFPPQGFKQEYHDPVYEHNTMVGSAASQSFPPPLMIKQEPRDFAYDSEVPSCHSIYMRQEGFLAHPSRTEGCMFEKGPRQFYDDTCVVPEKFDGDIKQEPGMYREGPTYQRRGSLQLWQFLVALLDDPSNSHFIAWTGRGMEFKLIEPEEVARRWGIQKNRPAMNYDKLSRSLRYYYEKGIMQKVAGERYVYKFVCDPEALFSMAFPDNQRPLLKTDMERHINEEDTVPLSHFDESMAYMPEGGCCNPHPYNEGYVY
Sequence of ETV5 (P41161 whole entry): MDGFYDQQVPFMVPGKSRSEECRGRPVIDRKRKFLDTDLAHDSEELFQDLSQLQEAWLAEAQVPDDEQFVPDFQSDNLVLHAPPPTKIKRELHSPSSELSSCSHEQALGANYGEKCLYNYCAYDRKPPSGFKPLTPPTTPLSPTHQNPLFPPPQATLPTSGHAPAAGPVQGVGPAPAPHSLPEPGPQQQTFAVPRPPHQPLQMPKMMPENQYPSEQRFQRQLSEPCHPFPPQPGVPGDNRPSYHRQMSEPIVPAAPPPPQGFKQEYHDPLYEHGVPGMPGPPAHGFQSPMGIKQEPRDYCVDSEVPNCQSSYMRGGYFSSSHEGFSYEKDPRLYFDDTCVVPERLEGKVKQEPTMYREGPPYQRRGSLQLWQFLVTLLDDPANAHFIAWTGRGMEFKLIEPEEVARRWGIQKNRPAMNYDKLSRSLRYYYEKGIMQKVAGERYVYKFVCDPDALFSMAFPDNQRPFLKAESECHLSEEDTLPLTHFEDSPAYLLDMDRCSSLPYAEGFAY
Sequence of ELF4 (Q99607 whole entry): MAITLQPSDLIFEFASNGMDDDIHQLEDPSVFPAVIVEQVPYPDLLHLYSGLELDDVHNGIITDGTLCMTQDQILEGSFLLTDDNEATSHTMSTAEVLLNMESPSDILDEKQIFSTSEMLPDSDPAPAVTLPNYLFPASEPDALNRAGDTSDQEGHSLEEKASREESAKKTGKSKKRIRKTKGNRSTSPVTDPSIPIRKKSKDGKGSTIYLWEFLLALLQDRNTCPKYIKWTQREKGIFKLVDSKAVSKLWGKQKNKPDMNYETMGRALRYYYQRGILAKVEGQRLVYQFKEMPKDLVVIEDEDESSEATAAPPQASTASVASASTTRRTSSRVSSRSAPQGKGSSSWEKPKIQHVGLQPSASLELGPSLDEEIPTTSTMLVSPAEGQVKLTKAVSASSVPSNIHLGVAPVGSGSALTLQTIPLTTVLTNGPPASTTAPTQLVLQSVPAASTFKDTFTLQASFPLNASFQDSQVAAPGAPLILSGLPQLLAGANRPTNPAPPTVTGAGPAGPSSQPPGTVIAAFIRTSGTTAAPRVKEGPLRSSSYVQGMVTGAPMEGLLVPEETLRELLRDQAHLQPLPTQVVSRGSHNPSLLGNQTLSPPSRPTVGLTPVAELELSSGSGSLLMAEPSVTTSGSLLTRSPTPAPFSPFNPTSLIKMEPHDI
Sequence of CRX (O43186 whole entry): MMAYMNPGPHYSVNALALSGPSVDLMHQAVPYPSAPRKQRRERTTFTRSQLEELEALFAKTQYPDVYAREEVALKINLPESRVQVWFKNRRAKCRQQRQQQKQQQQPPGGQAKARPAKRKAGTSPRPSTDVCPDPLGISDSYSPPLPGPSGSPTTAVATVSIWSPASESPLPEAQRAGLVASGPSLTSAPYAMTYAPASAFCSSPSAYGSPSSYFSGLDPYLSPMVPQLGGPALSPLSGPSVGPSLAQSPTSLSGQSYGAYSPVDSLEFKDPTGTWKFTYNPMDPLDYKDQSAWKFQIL

Take GTAATA: the binding signal is 1.11 fold enrichment (6-mer frequency, TF over GST control) in experiment [1]; 1.13 fold enrichment (6-mer frequency, TF over GST control) in experiment [2]; 1.24 fold enrichment (6-mer frequency, TF over GST control) in experiment [3]; 1.27 fold enrichment (6-mer frequency, TF over GST control) in experiment [4]; 1.16 fold enrichment (6-mer frequency, TF over GST control) in experiment [5]; 1.27 fold enrichment (6-mer frequency, TF over GST control) in experiment [6]. In addition, the binding signal in experiment [7] was 1.09 fold enrichment (6-mer frequency, TF over GST control); in [8], 1.22 fold enrichment (6-mer frequency, TF over GST control); in experiment [9] it was 1.52 fold enrichment (6-mer frequency, TF over GST control); in experiment [10], 1.13 fold enrichment (6-mer frequency, TF over GST control); in experiment [11], 1.12 fold enrichment (6-mer frequency, TF over GST control); in [12], 1.16 fold enrichment (6-mer frequency, TF over GST control). For the same sequence, the binding signal in experiment [13] is 1.11 fold enrichment (6-mer frequency, TF over GST control); in experiment [14], 1.16 fold enrichment (6-mer frequency, TF over GST control); in experiment [15] it was 1.29 fold enrichment (6-mer frequency, TF over GST control); in experiment [16] it was 1.2 fold enrichment (6-mer frequency, TF over GST control); in experiment [17], 1.06 fold enrichment (6-mer frequency, TF over GST control); in experiment [18], 1.16 fold enrichment (6-mer frequency, TF over GST control).
